# Data reported in PubChem BioAssay AID2284387 (EPA ToxCast).
# Records with an inconclusive call do not appear. The source made the active and inactive calls. How the source made its calls: active means hit-call score of the fitted dose curve at least 0.9, where 1 is the maximum; inconclusive means response in the unintended direction; inactive means score below 0.9.
# Target: human Peroxisome Proliferator-activated Receptor delta (PPARd) Agonism, conducted at France lab site, PPARD (gene 5467) (UniProt Q03181)
# Sequence (Q03181 whole entry, looked up): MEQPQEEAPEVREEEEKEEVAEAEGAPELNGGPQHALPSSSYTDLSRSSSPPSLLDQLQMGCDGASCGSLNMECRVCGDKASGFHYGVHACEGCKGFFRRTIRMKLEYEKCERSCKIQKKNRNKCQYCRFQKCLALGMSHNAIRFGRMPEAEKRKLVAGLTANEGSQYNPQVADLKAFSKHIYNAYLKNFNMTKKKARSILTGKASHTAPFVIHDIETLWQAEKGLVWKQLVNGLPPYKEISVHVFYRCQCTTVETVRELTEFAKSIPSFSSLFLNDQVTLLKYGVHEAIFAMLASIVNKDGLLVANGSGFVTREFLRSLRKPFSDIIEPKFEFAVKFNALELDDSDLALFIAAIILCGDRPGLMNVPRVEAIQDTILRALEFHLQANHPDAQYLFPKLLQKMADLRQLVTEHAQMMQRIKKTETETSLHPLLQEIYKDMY
# Experiment: ERF_FR_NR_COA_hPPARD: Eurofins (ERF) Nuclear Receptor (NR) Functional Coactivator Assay for human Peroxisome Proliferator-activated Receptor delta (PPARd) Agonism, conducted at France lab site
# Protocol: ERF_FR_NR_COA_hPPARD is a biochemical, single-readout assay that uses extracted gene-proteins in a cell-free assay. Measurements were taken 2 hours after chemical dosing in a 384-well plate. See PPARdelta Human NHR Functional Agonist Coactivator Assay, Cerep.ERF_FR_NR_COA_hPPARD is an assay component calculated from the ERF_FR_NR_COA_hPPARD assay. It is designed to measure FRET using a type of binding reporter as detected by fluorescence intensity of GW0742 with fluorimetry technology.Data from the assay component ERF_FR_NR_COA_hPPARD was analyzed at the assay endpoint, ERF_FR_NR_COA_hPPARD, in the positive analysis fitting direction relative to DMSO as the negative control and baseline of activity. […]
# Histidine-tagged-PPARdelta (Ligand Binding Domain, 1.7 ul/ml proteins) are mixed with 50 nM biotin-tagged-C33 coactivator and 0.4 ug fluorescence acceptor (anti-histidine antibody coupled-beads) in an incubation buffer containing 20 mM Hepes/NaOH (pH 7.4), 80 mM Nacl, 0.08% Tween 20 and 0.8 mM DTT and 0.08% BSA. […] Thereafter, fluorescence donor (streptavidin coupled-beads) is added at a final concentration of 0.4 ug. Following 120 min incubation at 22C, the signal is measured at lambdaex=680 nm and lambdaem=520 and 620 nm using a microplate reader (EnVision, Perkin Elmer). The results are expressed as a percent of the control response to […] nM GW 0742. […]
row,Structure (SMILES),outcome
1,O=C(O)CCC(F)(F)C(F)(F)C(F)(F)F,inactive
2,CC(C)(Oc1ccc(C(=O)c2ccc(Cl)cc2)cc1)C(=O)O,inactive
